Here are results for 31 compounds from PubChem BioAssay (Tox21).

A number with no mark means an inactive call. Records with an inconclusive call do not appear. Where a call stands in place of a potency, no number is given. The source made the active and inactive calls. Unless noted, the call rests on the fitted dose curve; in most records, active means well fitted inhibition curve with a large enough effect in the repeat runs (not every such curve was filed as active); inconclusive means weak or mixed curves; inactive means flat fitted curve, though single readings scatter.

Thyrotropin-releasing hormone receptor (Homo sapiens), sequence (P34981 whole entry, looked up): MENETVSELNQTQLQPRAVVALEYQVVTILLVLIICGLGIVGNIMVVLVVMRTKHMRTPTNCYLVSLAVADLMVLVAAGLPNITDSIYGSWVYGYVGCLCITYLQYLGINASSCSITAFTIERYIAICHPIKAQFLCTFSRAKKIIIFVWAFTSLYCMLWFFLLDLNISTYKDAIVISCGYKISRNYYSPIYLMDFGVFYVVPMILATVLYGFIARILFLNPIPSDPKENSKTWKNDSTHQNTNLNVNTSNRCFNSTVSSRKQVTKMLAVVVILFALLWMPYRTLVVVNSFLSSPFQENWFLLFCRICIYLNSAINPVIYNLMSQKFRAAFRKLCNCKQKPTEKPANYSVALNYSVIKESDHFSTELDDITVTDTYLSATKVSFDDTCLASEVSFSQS

Test system in the first experiment: not listed separately
The experiment is described as follows: qHTS assay to identify small molecule agonists of the TGF-beta/Smad signaling pathway (AID 1346859; active means well fitted activation curve with a large enough effect in the signal ratio in the repeat runs, not every such curve was filed as active; the % refers to the signal ratio). To be noted: SBE-bla HEK293T, TGF-beta/Smad beta-lactamase reporter, 5 h; series mostly up to 76.8 µM. In short, it runs like this: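 Stable Smad binding element-beta-lactamase HEK 293T cells; 5 hr compound exposure at 37 C under 5% CO2; 2 hr room-temperature substrate step; fluorescence excited at 405 nm, collected at 460 nm and 530 nm.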
As to `Cc1cc(C)c(C2=C(OC(=O)CC(C)(C)C)C3(CCCC3)OC2=O)c(C)c1`, the compound was classed as inactive. Consider `O=C(CBr)c1ccc(O)cc1`, for which the result was inactive. The same measure, in the same setting: for `Nc1ccc(Sc2ccc(N)cc2)cc1` the value was “inactive”; for `O=C1NCN(c2ccccc2)C12CCN(CC1COc3ccccc3O1)CC2` (configuration not stated), “inactive”; for `COC(=O)N(C(=O)N1CO[C@@]2(C(=O)OC)Cc3cc(Cl)ccc3C2=N1)c1ccc(OC(F)(F)F)cc1`, “inactive”.

With `COc1ccc(OC)c(C=O)c1`, the result was inactive.

With `C[C@]12CC[C@H]3[C@@H](CCC4=CC(=O)CC[C@@]43C)[C@@H]1CC[C@@H]2O`, the compound was called inactive. Still for that read-out and setting: for `CC(=O)O[C@H]1CC[C@@]2(C)C(=CC[C@@H]3[C@@H]2CC[C@]2(C)C(=O)CC[C@@H]32)C1` the value was “inactive”; for `O=C(CCCN1CCC2(CC1)C(=O)NCN2c1ccccc1)c1ccc(F)cc1`, “inactive”. On the same count and under the same terms, the value for `[Cd+2].[Cl-].[Cl-]` was “inactive”.

In the case of `Oc1c(Cl)c(Cl)cc(Cl)c1Cl`, the call was inactive.

Consider `CC(=O)C(Cl)(Cl)Cl`, for which the result was inactive. On to `CN(C)C(=S)[S-].CN(C)C(=S)[S-].[Cu+2]`, for which the activation is -6.22% [at 15.8 µM].

On to `Cc1cc(C(F)(C(F)(F)F)C(F)(F)F)ccc1NC(=O)c1cccc(I)c1C(=O)NC(C)(C)CS(C)(=O)=O`, for which the call was inactive.

On to `O=S(=O)(c1ccc(Cl)cc1)c1ccc(Cl)cc1`, for which the compound was called inactive. Same read-out and setting: for `O=c1ssc(Cl)c1Cl` the value was “inactive”. Still for that read-out and setting: the value for `CC(C)OC(=S)S` was “inactive”. Consider `CC(C)[C@H](C(=O)O[C@H](C#N)c1cccc(Oc2ccccc2)c1)c1ccc(Cl)cc1`, for which the compound was called inactive.

Another experiment addresses Thyrotropin-releasing hormone receptor (Homo sapiens) (UniProt P34981). The experiment is described as follows: qHTS assay to identify small molecule antagonists of the thyrotropin-releasing hormone receptor (TRHR) signaling pathway (AID 1346877). Further: potency means the concentration at half of the fitted maximal effect. To be noted: TRHR-HEK293, TRH-induced calcium fluorescence, antagonist mode; series mostly up to 51.3 µM. An outline of the steps: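 Antagonist mode: after a 5 min room-temperature compound exposure, cells were stimulated with 1 nM (final) TRH. Dye-loaded TRHR-HEK293 cells were used, and calcium-dependent fluorescence was followed for 3 min, with 15-point titrations run in triplicate.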
In general terms: Quantitative high-throughput screening tests each substance at several concentrations.
Turning to `Nc1ccc(Sc2ccc(N)cc2)cc1`, the Potency result was “inactive”.

On to `O=C1NCN(c2ccccc2)C12CCN(CC1COc3ccccc3O1)CC2` (configuration not stated), for which the Potency result is “inactive”. On the same count and under the same terms, the value for `O=[N+]([O-])c1cc(C(F)(F)F)c(Cl)c([N+](=O)[O-])c1Cl` was “inactive”. The same measure, in the same setting: the value for `CN(C)[C@@H]1C(=O)C(C(N)=O)=C(O)[C@@]2(O)C(=O)C3=C(O)c4c(O)ccc(Cl)c4[C@@](C)(O)[C@H]3C[C@@H]12` was “inactive”; that for `Oc1c(Cl)c(Cl)cc(Cl)c1Cl` was “inactive”; that for `CC(=O)C(Cl)(Cl)Cl` was “inactive”. Still for that read-out and setting: for `Cc1cc(C(F)(C(F)(F)F)C(F)(F)F)ccc1NC(=O)c1cccc(I)c1C(=O)NC(C)(C)CS(C)(=O)=O` the value was “inactive”; for `C[C@H]1CC[C@@H]2[C@@H](C)[C@H]3[C@H](C[C@H]4[C@@H]5CC=C6CC(O[C@@H]7O[C@H](CO)[C@H](O)[C@H](O[C@@H]8O[C@H](CO)[C@@H](O)[C@H](O)[C@H]8O)[C@H]7O[C@H]7O[C@@H](C)[C@H](O)[C@@H](O)[C@H]7O)CC[C@]6(C)[C@H]5CC[C@]34C)N2C1` (some centres not stated), 7.82 µM (active); for `CCOCn1c(-c2ccc(Cl)cc2)c(C#N)c(Br)c1C(F)(F)F`, “inactive”. In the case of `C[C@@H]1CC[C@@]2(OC1)O[C@H]1[C@@H](O)[C@H]3[C@@H]4CC[C@H]5C[C@@H](O[C@@H]6O[C@H](CO)[C@H](O[C@@H]7O[C@H](CO)[C@@H](O)[C@H](O[C@@H]8OC[C@@H](O)[C@H](O)[C@H]8O)[C@H]7O[C@@H]7O[C@H](CO)[C@@H](O)[C@H](O[C@@H]8O[C@H](CO)[C@@H](O)[C@H](O)[C@H]8O)[C@H]7O)[C@H](O)[C@H]6O)[C@H](O)C[C@]5(C)[C@H]4CC[C@]3(C)[C@H]1[C@@H]2C`, the Potency is 0.804 µM (active). Same read-out and setting: the value for `O=C(O)COc1nc(Cl)c(Cl)cc1Cl` was “inactive”.

Consider `CC(C)OC(=O)C(O)(c1ccc(Cl)cc1)c1ccc(Cl)cc1`, for which the Potency entry is “inactive”.

With `CC1(C)CC/C(=C/c2ccc(Cl)cc2)C1(O)Cn1cncn1` (configuration not stated), the Potency entry was “inactive”. On the same count and under the same terms, the value for `c1cc[c]([Sb]([c]2ccccc2)[c]2ccccc2)cc1` was “inactive”; that for `[CH3][Hg][Cl]` was 30.1 µM (active); that for `CC(C)(O)c1cnn2c(-c3ccc(F)c(-c4c(F)cccc4C#N)c3)cnc2n1` was “inactive”. The same measure, in the same setting: the value for `CC(C)(c1ccc(O)c(-c2ccccc2)c1)c1ccc(O)c(-c2ccccc2)c1` was “inactive”; that for `CC(C)OC(=S)S` was “inactive”; that for `C=CC(=O)OCC(COC(=O)C=C)(COC(=O)C=C)COC(=O)C=C` was “inactive”.
